Assay [1] in a line: Quantitative High-Throughput drug screen in 47 multiple myeloma cell lines against the NCATS MIPE library collection: LP1_DSMZ cell viability assay (AID 1918982). Note: nearly all actives have a fitted effect of over 35% in size. The method, boiled down:
(§1)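 Myeloma cells (500/well) treated with MIPE 4.0 compounds for 48 h at 37 °C, 5% CO2. Viability read as ATP via CellTiter-Glo luminescence after 5 min at RT; DMSO-only wells = 100%, media-only = 0% viability.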

The nature of assay [2]: Quantitative High-Throughput drug screen in 47 multiple myeloma cell lines against the NCATS MIPE library collection: KMS28PE_JCRB cell viability assay (AID 1918983). Note: nearly all actives have a fitted effect of over 35% in size. The method, boiled down: as §1
Assay [3] can be described thus: Quantitative High-Throughput drug screen in 47 multiple myeloma cell lines against the NCATS MIPE library collection: L363_DSMZ cell viability assay (AID 1918984). Note: nearly all actives have a fitted effect of over 40% in size. The method in brief:
as §1

A short description of assay [4]: Quantitative High-Throughput drug screen in 47 multiple myeloma cell lines against the NCATS MIPE library collection: OCIMY7_PLB cell viability assay (AID 1918987). Note: nearly all actives have a fitted effect of over 65% in size. The settings on record: OCI-MY7 myeloma viability, CellTiter-Glo ATP, 48 h; viability (% of DMSO): at 45.8 µM (top of the series). The method, boiled down:
as §1
(ATP-based viability assays read luminescence as a measure of living cells.)

A short description of assay [5]: Quantitative High-Throughput drug screen in 47 multiple myeloma cell lines against the NCATS MIPE library collection: OCIMY5_PLB cell viability assay (AID 1918988). Note: nearly all actives have a fitted effect of over 65% in size. The method, boiled down:
as §1

The nature of assay [6]: Quantitative High-Throughput drug screen in 47 multiple myeloma cell lines against the NCATS MIPE library collection: OPM1_PLB cell viability assay (AID 1918989). Note: nearly all actives have a fitted effect of over 40% in size. The method, boiled down:
as §1

The nature of assay [7]: Quantitative High-Throughput drug screen in 47 multiple myeloma cell lines against the NCATS MIPE library collection: U266_ATCC cell viability assay (AID 1919864). Note: nearly all actives have a fitted effect of over 35% in size. The method in brief: as §1
Assay [8] can be described thus: Quantitative High-Throughput drug screen in 47 multiple myeloma cell lines against the NCATS MIPE library collection: XG6_PLB cell viability assay (AID 1919865). Note: nearly all actives have a fitted effect of over 40% in size. The method in brief:
as §1

Assay [9] can be described thus: Quantitative High-Throughput drug screen in 47 multiple myeloma cell lines against the NCATS MIPE library collection: KMS34_JCRB cell viability assay (AID 1918985). Note: nearly all actives have a fitted effect of over 40% in size. The method in brief: as §1
Assay [10] in a line: Quantitative High-Throughput drug screen in 47 multiple myeloma cell lines against the NCATS MIPE library collection: SKMM1_PLB cell viability assay (AID 1919863). Note: nearly all actives have a fitted effect of over 35% in size. The conditions noted are these: SKMM1 myeloma viability, CellTiter-Glo ATP, 48 h; viability: active compounds read low. The method, boiled down:
as §1

Inconclusive results are not listed. A number with no mark means an inactive call. Activity calls are given as the source filed them. Calls come from the whole dose curve; as a rule, active = well fitted cell-killing curve with a large enough effect; inconclusive = small, poorly fitted or top-dose-only effect, or effect the other way; inactive = no such curve, though single readings can be large or run the other way.

The term viability denotes a read-out of living cells in per cent, often relative to untreated cells.
Potency is the fitted concentration of half-maximal effect.

As to `CC(C)(N)c1ccc(-c2nc3ccccc3nc2-c2ccccc2)cc1`, the Potency in assay [1] was 18.7 µM (active); in [2] it was 18.7 µM (active); in assay [3], 3.32 µM (active); in assay [4] it was 7.43 µM (active); in [5], 23.5 µM (active); in assay [6] it was 5.9 µM (active). The Potency in assay [7] is 23.5 µM (active); in assay [8] it was 5.9 µM (active).
As to `CC(=O)OCC(=O)[C@@]1(O)CC[C@H]2[C@@H]3CCC4=CC(=O)CC[C@]4(C)[C@@H]3C(=O)C[C@@]21C`, the Potency result in [1], in assay [2], in [3], in [9], in assay [5] and in assay [6] was “inactive” each time. Moreover, the Potency result in assay [8] was “inactive”.
For `O=C(Nc1cccc(Nc2ncc(Br)c(NCCc3cnc[nH]3)n2)c1)N1CCCC1`, the Potency was 20.9 µM (active) in assay [1]; 14.8 µM (active) in [2]; 3.72 µM (active) in [4]; 14.8 µM (active) in assay [5]; 1.87 µM (active) in [6]; 23.5 µM (active) in assay [10]. The Potency is 16.6 µM (active) in assay [7] and 0.59 µM (active) in assay [8]. For the same molecule, the Potency entry in [3] is “inactive”.
Consider `CCC[C@H]1C[C@H](C(=O)N[C@@H]([C@@H]2O[C@@H](SC)[C@@H](O)[C@@H](O)[C@@H]2O)[C@H](C)Cl)N(C)C1`, for which the Potency entry in [1], in assay [2], in assay [3], in assay [9], in [4] and in assay [5] was “inactive” throughout. Also, the Potency entry in assay [6] and in [8] was “inactive” each time.
`C[C@H](CCC(=O)O)[C@H]1CCC2C3C[C@H](O)[C@@H]4C[C@H](O)CC[C@]4(C)C3CC[C@@]21C` (some centres undefined): the Potency result in assay [1], in assay [2], in assay [3], in assay [9], in assay [5] and in [6] was “inactive” each time. Besides, the Potency entry in [7] is “inactive”. Further, the viability in assay [10] was 96.1%.
Turning to `CC[C@H]1OC(=O)[C@H](C)[C@@H](O[C@H]2C[C@@](C)(OC)[C@@H](O)[C@H](C)O2)[C@H](C)[C@@H](O[C@@H]2O[C@H](C)C[C@H](N(C)C)[C@@H]2O)[C@](C)(OC)C[C@@H](C)C(=O)[C@H](C)[C@@H](O)[C@]1(C)O`, the Potency entry in assay [1], in [2], in assay [3], in [4] and in [6] was “inactive” each time. Moreover, the Potency in assay [10] is 0.105 µM (active).
For `CCNC(=O)Nc1ccc(-c2nc3c(c(N4CCOC[C@H]4C)n2)CCN(C2COC2)C3)cc1`, the Potency in assay [1] is 0.0372 µM (active); in assay [2], 0.833 µM (active); in assay [3] it was 0.209 µM (active); in assay [9], 1.05 µM (active); in assay [5], 1.66 µM (active); in [6], 1.18 µM (active). Moreover, the Potency in assay [10] and in assay [8] was 0.935 µM (active) each time.
Take `O=C(c1ccc(F)cc1)N1CCC[C@H](c2nc(-c3ccc(F)cc3)no2)C1`: the Potency result in [1], in [2], in assay [3], in assay [9], in assay [6] and in assay [7] was “inactive” throughout. The Potency entry in [8] is “inactive”.
`C[C@H](CCC(=O)O)[C@H]1CC[C@H]2[C@@H]3[C@H](O)C[C@@H]4C[C@H](O)CC[C@]4(C)[C@@H]3CC[C@]12C`: the Potency entry in [1], in [2], in assay [3], in assay [9], in assay [6] and in assay [8] was “inactive” each time. The viability in assay [10] was 131%.
For the molecule `CCOC(=O)[C@H](CCc1ccccc1)N[C@@H](C)C(=O)N1[C@@H](C(=O)O)C[C@H]2CCC[C@@H]21`, the Potency in assay [1] is 20.9 µM (active); in assay [2], 23.5 µM (active); in assay [3], 7.43 µM (active); in assay [9], 26.4 µM (active); in [5] it was 14.8 µM (active); in assay [6] it was 5.26 µM (active). Also, the figures for the Potency in assay [7] and in [8] were 8.33 µM (active) and 7.43 µM (active), respectively.
Consider `CC(C)c1cnn2c(NCc3ccccc3)cc(NCCCCCCN)nc12`, for which the Potency in assay [1] was 18.7 µM (active); in assay [2] it was 14.8 µM (active); in assay [3] it was 14.8 µM (active); in [4] it was 11.8 µM (active); in [5] it was 6.62 µM (active); in assay [6] it was 18.7 µM (active). Further, in assay [7], the Potency is 2.64 µM (active).
For `CN[C@H]1[C@@H](O)[C@@H]2O[C@@H]3O[C@H](C)CC(=O)[C@]3(O)O[C@@H]2[C@@H](NC)[C@H]1O`, the Potency in assay [1] was 5.9 µM (active); in [2], 10.5 µM (active); in [3] it was 0.743 µM (active); in assay [4], 8.33 µM (active); in assay [5] it was 1.18 µM (active); in assay [6], 8.33 µM (active). Also, the results for the Potency in assay [10], in assay [7] and in assay [8] were 10.5 µM (active), 0.662 µM (active) and 0.296 µM (active), respectively.
Regarding `C=C(C)[C@@H]1CC[C@]2(C(=O)O)CC[C@]3(C)[C@H](CC[C@@H]4[C@@]5(C)CC[C@H](O)C(C)(C)[C@@H]5CC[C@]43C)[C@@H]12`, the Potency entry in assay [1], in assay [3], in [9], in [6] and in [7] was “inactive” throughout. Moreover, the Potency in assay [2] was 3.72 µM (active); in assay [5] it was 5.9 µM (active); in assay [10], 0.935 µM (active); in assay [8], 2.96 µM (active).
Take `OCc1ccccc1O[C@@H]1O[C@H](CO)[C@H](O)[C@H](O)[C@H]1O`: the Potency entry in assay [1], in assay [2], in [3], in assay [9], in assay [6] and in assay [7] was “inactive” each time. Also, the Potency in assay [4] is 26.4 µM (active). In addition, the viability in assay [10] was 130%.

The record behind these values is PubChem BioAssay (NCATS).
